Sampled rows, rich in hits. Any-hit rate of the full collection: about 19%.
IL1B secr inh: inflammasome signaling inhibition, IL-1 beta readout. THP-1 LPS/ATP IL-1B secretion, AlphaLISA, 16 h; active compounds read low. activity change, % at 57.5 µM. 360,000 compounds, 4.7% hits; in the data active means activity change below about -50%; inconclusive means mostly about -30% to -49%; further: on the % scale 0 is the no-effect control and ±100 the full control effect
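Secreted IL-1B measured by AlphaLISA bead assay after 16 h compound exposure of THP-1 cells; compounds (final up to 57.5 uM) added 1 h before LPS (250 ng/mL) and ATP (1.25 mM) stimulation; lower signal means less secretion.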
BCR signal inh: inhibitors of chronic active B-cell receptor signaling; ABC-DLBCL IkBa-CBG/CBR reporter, luminescence ratio, 4 h; 340,000 compounds, 0.05% hits; Potency, µM (titrated, usually from 46.1 µM), without a hit: at the highest dose activity change, negative = inhibition, hits mostly inhibitors; active means well fitted inhibition curve with a large enough effect in the signal ratio, with a control signal flat, not every such curve was filed as active; inconclusive means small, poorly fitted or top-dose-only effect, or effect the other way, or a change in a side signal; the % refers to the signal ratio;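 further: potency means the concentration at half of the fitted maximal effect; plate controls were basal doxycycline-induced cells for no effect and cells given 10 µM MG132 for full effect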
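Concentration-response series (up to 46 uM) were applied to TMD8 dual-reporter cells for 4 h at 37C with doxycycline. Green/red ratio, after filter-overlap correction, defined %Activity; red signal alone was normalised to basal cells and zero luminescence.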
DT40 TDP1 no CPT: qHTS for Inhibitors of human tyrosyl-DNA phosphodiesterase 1 (TDP1): qHTS in cells in absence of CPT. 420,000 compounds, 15% hits. Potency, µM (doses to about 46.2 µM), inactives show at the top dose activity change, negative = growth inhibition, actives largely listed as inhibitors. DT40 Tdp1-/- hTDP1 cells, no CPT, ATP luminescence, 48 h; further: potency means the concentration at half of the fitted maximal effect; on the % scale 0 is the no-effect control and ±100 the full control effect; nearly all actives have a fitted effect of over 55% in size
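Camptothecin absent (DMSO only). Human TDP1-complemented DT40 knockout cells, 400 cells/well, 37 °C for minimum 48 hr; ATP measured via CellTiter-Glo, 30 min dark incubation, luminescence.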
SW480 rereplic: inducers of DNA re-replication in SW480 colon cancer cells; SW480 DNA re-replication, Hoechst DNA content imaging, 48 h; Potency, µM (doses to about 46.1 µM), for the others: at the top dose re-replication activation, actives largely listed as activators; 340,000 compounds, 1.8% hits; AID 624297; further: potency means the concentration at half of the fitted maximal effect; % of control where 0% means no effect; nearly all actives have a fitted effect of over 55% in size
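Readout is total intensity of Hoechst-stained nuclei, excited at 405 nm and collected at 500-530 nm. Compound treatment lasted 48 hr at 37 C in 5% CO2 before staining.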
MCF10A rerep: DNA re-replication induction in MCF 10a cells. MCF 10A DNA re-replication, Hoechst nuclear intensity, 48 h. Potency, µM (top dose mostly 46.1 µM), for the others: top-dose activity, positive = re-replication, most hits filed as activators. 350,000 compounds, 2.9% hits. AID 624296; further: potency means the concentration at half of the fitted maximal effect; % of control where 0% means no effect; nearly all actives have a fitted effect of over 50% in size
DT40 TDP1 CPT: growth inhibition of DT40 Tdp1-/-;hTDP1 cells with camptothecin (screen for TDP1 inhibitors); Potency, µM (top dose mostly 46.2 µM), for the others: top-dose activity change, negative = growth inhibition, most hits filed as inhibitors; 420,000 compounds, 12% hits; AID 686979; chicken DT40 Tdp1-/-;hTDP1 cells + 20 nM CPT, ATP luminescence, 48 h; further: potency means the concentration at half of the fitted maximal effect; on the % scale 0 is the no-effect control and ±100 the full control effect; nearly all actives have a fitted effect of over 55% in size
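Chicken DT40 Tdp1-/- cells complemented with human TDP1, 400 cells/well, exposed to compounds plus 20 nM camptothecin for at least 48 h at 37 C; viability read as ATP content by CellTiter-Glo luminescence.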
* hit, by the source's call; ? = inconclusive; · = no result given; [ ] = dose if it differs, or a comment. Unless noted, the call rests on the fitted dose curve; in most records, active means well fitted curve in the direction sought with a large enough effect; inconclusive means small, poorly fitted or top-dose-only effect, or another doubt; inactive means no such curve, though single readings can be large; an effect the other way counts as inactive or inconclusive.

SMILES	IL1B secr inh	BCR signal inh	DT40 TDP1 no CPT	SW480 rereplic	MCF10A rerep	DT40 TDP1 CPT
Oc1ccc(Cl)cc1-c1cc(-c2cccc(Br)c2)n[nH]1	-14	?	18µM*	17%	?	16µM*
CCN(CC)C(=O)Oc1ccc2c(=O)c(-c3ccccc3)coc2c1	-54*	14%	?	6%	-15%	?
Cc1cccc2cc(/C=N/NC(=O)c3ccccc3O)c(Cl)nc12	11	-2%	?	·	7.3µM*	18µM*
Cc1ccc(/C=C2\SC(=S)N(CCCC(=O)N3CCOCC3)C2=O)cc1	-66*	?	?	?	?	?
COc1cccc(C(O)c2nc(-c3cccc(F)c3)cs2)c1 (centres undefined)	24	·	?	·	·	?
C/C(=N/O)c1ccccn1	19	-2%	0%	20%	-4%	8%
CCc1nc(SCC(=O)Nc2nc3c(s2)CCCC3)c2ccccc2n1	-86*	-4%	13µM*	?	-182%[0.0737 µM]	18µM*
Cc1c2cnn(-c3ccccc3)c(=O)c2c(C)n1CCCC(=O)Nc1ccc(F)cc1F	·	·	16µM*	·	·	?
CCOC(=O)c1cnc2ccc(OC)cc2c1Nc1ccc(N2CCN(C)CC2)cc1	-24	-12%	21µM*	?	-16%	23µM*
CCOC(=O)c1cc(NC(=O)Cc2ccc(S(=O)(=O)N3CCOCC3)s2)cc(C(=O)OCC)c1	?	-15%	?	3%	3%	23µM*
Cc1cc(C(=O)NNc2ccccc2F)no1	3	-4%	-29%	18%	9.2µM*	-24%
Cc1ccc(C)c(OCc2nnc(N)s2)c1	-6	-1%	-7%	0.73µM*	?	-21%
CCCCN(CC)CCNC(=O)c1cc2c(=O)n(CC)c3ccccc3c2s1	?	8%	21µM*	2%	5%	16µM*
Cc1ccccc1C(=O)OCn1nnc2ccccc2c1=O	20	-15%	-30%	-6%	2%	-24%
COCCNC(=O)Cn1cc(/C=N/NC(=O)c2ccc(Oc3ccc(O)cc3)cc2)c2ccccc21	-70*	?	-6%	-89%	6%	10%
O=C(COC(=O)COc1ccc(Br)cc1)NCc1ccccc1	17	0%	1%	-19%	-1%	5%
CCOCc1cc(=O)[nH]c(SC)n1	1	-7%	-17%	-1%	-1%	-5%
COc1cccc(CC2(CO)CCCN(C/C=C/c3ccccc3OC)C2)c1 (centres undefined)	-5	?	?	12%	8%	?
CCC(Sc1nnc2c3ccccc3n(CC)c2n1)C(=O)Nc1ccc(NC(C)=O)cc1 (centres undefined)	·	·	21µM*	·	·	?
COc1ccc(CN2CCSc3sccc3C2=O)cc1	-11	?	-5%	-13%	1%	-4%
CCNC(=O)c1ccc2nc(-c3ccccc3)c(-c3ccccc3)nc2c1	·	·	11µM*	·	·	11µM*
COc1ccccc1C(CC(=O)c1ccccc1)C(=O)c1ccccc1 (centres undefined)	10	·	?	·	·	?
Fc1ccc2c(c1)C(c1ccncc1)=NNC(c1ccc(Cl)cc1)=N2	-67*	-8%	-27%	5%	16%	?
COc1ccc(C(C(=O)NCc2ccccc2)n2c(=O)c(-c3ccco3)nc3ccccc32)cc1 (centres undefined)	0	·	?	·	·	?
CCn1c(=O)c2sccc2n2c(CCC(=O)N3CCN(c4ccccc4OC)CC3)nnc12	·	·	-24%	·	·	-20%
SMILES	IL1B secr inh	BCR signal inh	DT40 TDP1 no CPT	SW480 rereplic	MCF10A rerep	DT40 TDP1 CPT
O=C(C=Cc1ccccc1)c1ccc([N+](=O)[O-])cc1	-27	·	18µM*	16µM*	160%	?
O=C(CCNC(=O)c1ccc(Br)cc1)NCCCN1CCCC1=O	16	2%	12%	-7%	4%	1%
CC(C)(C)c1ccc(C(=O)NC2CCN(Cc3ccccc3)CC2)cc1	-27	-8%	18µM*	16µM*	-1%	?
COc1cccc(CNC(=O)c2nc(Cn3nc(C)c(Br)c3C)no2)c1	·	0%	?	·	·	-20%
CCC1=Nc2cc(C(=O)NCCN3CCOCC3)ccc2Sc2ccc(C)cc21	10	-16%	0%	?	-2%	-10%
COc1cccc(OC)c1C(=O)Nc1cc(C)nn1-c1nc2ccccc2[nH]1	14	2%	9.2µM*	?	?	16µM*
CCN(CC)C(=O)C1CCN(c2ncnc3c2cnn3-c2ccc(C)cc2C)CC1	-13	5%	21µM*	21%	6%	?
OC[C@@H]1CN(Cc2ccc(Cl)cc2)C[C@H](n2cnc3c(NC4CC4)ncnc32)O1	11	·	-26%	·	·	?
Cc1ccc(OCCn2cc(/C=N/NC(=O)c3ccncc3)c3ccccc32)cc1	?	-7%	23µM*	4%	?	?
CCOC(=O)CSc1nc2nc(Cl)c(Cl)nc2[nH]1	3	·	?	·	·	?
Cc1cccc(CN2C(=O)[C@@H]3Cc4c([nH]c5ccccc45)C(C)(C)N3C2=O)c1	·	·	·	8%	?	·
CN1CCN(S(=O)(=O)c2cccc(C(=O)Nc3sc4c(c3C(N)=O)CCCC4)c2)CC1	?	0%	?	13%	?	?
COc1cccc(CNc2nc(NCC3CC3)nc3ccsc23)c1	-72*	·	2.1µM*	·	·	16µM*
O=C(Cc1ccc(S(=O)(=O)N2CCOCC2)s1)Nc1cc(C(F)(F)F)ccc1N1CCCC1	-8	13%	21µM*	?	3%	?
CCN(CCN(C)C)C(=O)Cn1ncc2c([nH]c3ccc(C)cc32)c1=O	·	·	-20%	·	·	0%

Compound activity as filed in PubChem.
